# Measurements taken from ChEMBL document CHEMBL4513216, “Probing the Open Global Health Chemical Diversity Library for Multistage-Active Starting Points for Next-Generation Antimalarials” (ACS Infect Dis, 2020).
# In all, about 69,000 compounds went through this assay and about 8,600 (12%) showed an effect of 50% or more. The sample as a whole holds a higher share of strong results than the screen did.
# Test system: Plasmodium berghei
# Assay: Screen against P. berghei liver stage (PbLuc), transformed with Luciferase, at 10uM
# Assay type: functional, HepG2
# Details: tested at 10 uM
row,SMILES,INHIBITION
1,CN1CCC(Nc2cc(Cl)ccc2OCC(F)(F)F)C1=O (stereo not given),4.34%
2,CN(CC(=O)N1CCCC1Cn1cccn1)Cc1ccccc1 (stereo not given),48.2%
3,CN(Cc1cc(C2CC2)[nH]n1)C(=O)c1ccccc1C1CCNC1 (stereo not given),51.3%
4,COc1cc(N2C[C@H]3CCC[C@@H](CN(C)C4CC4)[C@H]3C2)ncn1,20.6%
5,CCNC(=O)CCc1c(C)nc2cc(O)nn2c1C,55.9%
6,c1ccc(-c2nc(CN3CCn4c(nnc4C4CC4)C3)co2)cc1,-40.2%
7,CCCN1CCN(CC(O)c2ccc(OC(F)(F)F)cc2)CC1 (stereo not given),33.7%
8,CC(C)OC(=O)CNC(=O)Nc1ccc(-c2nc(C(C)C)no2)cc1,-17.8%
9,O=C(OCc1cc(=O)n2cc(Br)ccc2n1)c1ccc2c(c1)OCO2,19.8%
10,CCO[C@@H]1C[C@H]2CN(Cc3ccc(C)o3)CCN2C1,-37.9%
11,Cc1cccc(CN(C(=O)NCc2ccccn2)C2CC2)c1,19.4%
12,O=S(=O)(Cc1ccc(Br)cc1)NCCO,28.5%
13,COc1cc(CNCCc2cnn(C)c2)cc(OC)c1OC,31.55%
14,c1cncc(CNC2CCc3ncnn3C2)c1 (stereo not given),33.3%
15,Cc1cc(CN(C)C(=O)NC2CCN(Cc3ccccn3)CC2)no1,-26.6%
16,CC(C)(O)CN1CCN(C(=O)c2cccc(CC#N)c2)CC1,-9.76%
17,CN(Cc1nnc(C2CC2)n1C)C1CCN(CCc2cccs2)C1 (stereo not given),-39.9%
18,COCCN1CCCC2(CCN(Cc3nnc(C4CC4)o3)C2)C1=O (stereo not given),51.2%
19,Cn1ccnc1CN1CCC(CNS(=O)(=O)c2cccnc2)C1 (stereo not given),58.3%
20,O=C1CSC(c2ccc3c(c2)OCO3)c2cnn(C3CCCCC3)c2N1 (stereo not given),38.9%
21,O=C1COc2ccc(C(=O)NS(=O)(=O)c3cc(F)ccc3F)cc2N1,33.3%
22,OCC1CCCN1c1cc(NCCNc2ccccn2)ncn1 (stereo not given),7.12%
23,CC(C)c1noc(-c2ccc(NCCCC3CCOC3)nc2)n1 (stereo not given),43.9%
24,COCCNC(=O)c1ccc2ccc(N(C)CC3CC3)n2c1,26%
25,COCCN1CCCC1c1nccnc1Nc1nc(C)cs1 (stereo not given),16.9%
26,CCn1nc(CC(C)C)cc1C(=O)N1CC(c2ccncc2)C1,57.4%
27,COc1ccc2c(OCC(=O)NCC(F)(F)F)ccnc2c1,-121%
28,CCS(=O)(=O)N1CCc2c(COCCN(C)C)cncc2C1,24%
29,CC(=O)c1cnc(N(C)Cc2cnc3ccccc3n2)nc1C,62.7%
30,COc1ccc2c(c1)OCC(Cc1ccc(N(C)C)nc1)C2 (stereo not given),14.9%
